For 20 compounds, growth inhibition results are on record in PubChem BioAssay (NCI).

The nature of assay [1]: NCI Yeast Anticancer Drug Screen. Data for the rad50 strain (AID 155).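 Also: 0% = growth of vehicle-only cultures of the same strain.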 Conditions: S. cerevisiae rad50 strain growth inhibition; at 50.0 µM; stronger effect = higher value. Put shortly: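 Readout: growth inhibition relative to vehicle-treated cultures. Compound exposure was carried out in a genetically defined yeast strain deficient in DNA damage repair.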
Assay [2] in a line: NCI Yeast Anticancer Drug Screen. Data for the mec2-1 strain (AID 157). Conditions: S. cerevisiae mec2-1 strain, at 50.0 µM, stronger effect = higher value. Put shortly:
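Yeast mec2-1 mutant treated with compound. Readout: growth inhibition vs vehicle controls.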

Assay [3] in a line: NCI Yeast Anticancer Drug Screen. Data for the sgs1 mgt1 strain (AID 161).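 Also: 0% = growth of cultures given vehicle only.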 Conditions: S. cerevisiae sgs1 mgt1 strain, at 50.0 µM, stronger effect = higher value. A digest of the protocol: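 Test agents were incubated with a DNA-repair-mutant yeast strain. Growth was then read and compared against vehicle-treated controls.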
A short description of assay [4]: NCI Yeast Anticancer Drug Screen. Data for the cln2 rad14 strain (AID 165).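 Also: 0% = growth equal to vehicle treated cultures.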 Conditions: S. cerevisiae cln2 rad14 strain, at 50.0 µM, stronger effect = higher value. Put shortly: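 cln2 rad14 yeast strain; compound exposure; growth inhibition read vs vehicle controls.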
Assay [5] in a line: NCI Yeast Anticancer Drug Screen. Data for the bub3 strain (AID 167). Conditions: S. cerevisiae bub3 mutant strain, at 50.0 µM, stronger effect = higher value. Put shortly:
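Readout: yeast growth inhibition, expressed relative to vehicle-only wells. The test organism is a mutant strain from a panel with lesions in DNA repair or checkpoint genes.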

The nature of assay [6]: NCI Yeast Anticancer Drug Screen. Data for the mlh1 rad18 strain (AID 175). Conditions: S. cerevisiae mlh1 rad18 strain growth inhibition; at 50.0 µM; stronger effect = higher value. A digest of the protocol:
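Yeast w/ defined DNA-repair lesions; compound exposure; growth vs vehicle controls → % inhibition.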

The panel holds about 79,000 compounds, 15% with a hit somewhere; the sample as a whole holds those more often. Unmarked numbers belong to inactive results. Calls of active or inactive are those of the source. Rule as the data show it: active = growth inhibition above about 70%; inactive = the rest.

Consider `CN(C)c1ccc(C2SCC(=O)N2NS(=O)(=O)c2cccc(C(=O)O)c2)cc1` (stereo not given), for which the growth inhibition is 5.05% in assay [1]; -21.2% in assay [2]; -10.8% in assay [3]; 4.75% in assay [4]; -24.6% in assay [5]; -2.2% in assay [6].

On to `COc1cc2c(c(OC)c1OC)-c1ccc(OC)c(=O)cc1C(NC(=S)Nc1ccccc1)CC2` (stereo not given), for which the growth inhibition in assay [1] was 96.5% (active); in assay [2], 96.8% (active); in assay [3] it was 96.8% (active); in assay [4], 93.5% (active); in assay [5] it was 95.6% (active); in assay [6], 96.5% (active).

As for `Cc1ccc(O)c(C(C)C)c1`, the growth inhibition is -26.4% in assay [1]; -48.8% in assay [2]; -34.4% in assay [3]; -16.1% in assay [4]; -40.2% in assay [5]; -8.6% in assay [6].

For the compound `COC(=O)c1nc(N)nc(C(=O)OC)c1C(=O)c1ccc(Cl)c(Cl)c1`, the growth inhibition was -7.6% in assay [1]; 7.15% in assay [2]; -18.5% in assay [3]; -5.05% in assay [4]; 3.2% in assay [5]; 10.6% in assay [6].

In the case of `CCCCS/C=C\SCCCC`, the growth inhibition was 2.85% in assay [1]; 7.55% in assay [2]; -8.5% in assay [3]; -26.4% in assay [4]; 6.7% in assay [5]; -1.65% in assay [6].

Regarding `CCCCCCCCCC(=O)OCC1OC(n2cc(F)c(=O)[nH]c2=O)C(N)C(OC(=O)CCCCCCCCC)C1O` (stereo not given), the growth inhibition is 42.8% in assay [1]; 5.6% in assay [2]; 17.1% in assay [3]; 57.6% in assay [4]; 8.85% in assay [5]; 8.15% in assay [6].

With `CCOC(C[N+](C)(C)C)OCC`, the growth inhibition in assay [1] is 9.7%; in assay [2], -25.6%; in assay [3], 2.4%; in assay [4], 8%; in assay [5] it was 30%; in assay [6], 0.3%.

For the compound `O=c1cc(CO)oc2c3c(cc(O)c12)OCC(COC1OC(CO)C(O)C(O)C1O)=CC3` (stereo not given), the growth inhibition in assay [1] is -1.25%; in assay [2], -8.75%; in assay [3], -1.75%; in assay [4] it was -13.9%; in assay [5], -0.55%; in assay [6], -0.9%.

For the compound `CC(C)(C)OC(=O)N1CCc2c([nH]oc2=O)C1`, the growth inhibition in assay [1] was -1.25%; in assay [2], -8.55%; in assay [3], -3.5%; in assay [4] it was -17.6%; in assay [5], 10.6%; in assay [6], -3.8%.

In the case of `CC(=O)c1c(-c2ccc(Cl)cc2)c(-c2ccc(Cl)cc2)nn(CCN)c1=O`, the growth inhibition in assay [1] is 38.1%; in assay [2] it was 15.2%; in assay [3], 29.2%; in assay [4], 24.6%; in assay [5], 42.7%; in assay [6] it was 93% (active).

Take `CC1(C)OS(=O)(=O)C=C1Br`: the growth inhibition is 16.7% in assay [1]; -9.8% in assay [2]; -4.15% in assay [3]; -16% in assay [4]; -8.4% in assay [5]; -16.6% in assay [6].

Take `CNSC1CCC2(C)C(=CCC3C2CCC2(C)C(C(C)CCCC(C)C)CCC32)C1` (stereo not given): the growth inhibition in assay [1] is -1.3%; in assay [2], 1.7%; in assay [3], -9.6%; in assay [4] it was -5.05%; in assay [5] it was -3%; in assay [6], 10%.

Turning to `CC(=O)NC(CCCCN)C(=O)NCc1ccccc1` (stereo not given), the growth inhibition in assay [1] was -1.95%; in assay [2], -12%; in assay [3] it was -12.1%; in assay [4] it was 11.1%; in assay [5], -19%; in assay [6] it was -20.4%.

On to `CCN(c1ccccc1)c1ncnc2nc[nH]c12`, for which the growth inhibition in assay [1] was 6.75%; in assay [2] it was 0.75%; in assay [3], -1.75%; in assay [4], -28.9%; in assay [5], 19.9%; in assay [6], -5.5%.

As for `CCOC(=O)[C@]1(Br)CC[C@]1(Br)C(=O)OCC`, the growth inhibition in assay [1] was 16.2%; in assay [2] it was -12.7%; in assay [3] it was -4.95%; in assay [4], 10%; in assay [5], -29.1%; in assay [6] it was -62.8%.

For the compound `c1ccc(B2OB(c3ccccc3CN3CCCC3)OB(c3ccccc3CN3CCCC3)O2)c(CN2CCCC2)c1`, the growth inhibition in assay [1] was 21%; in assay [2] it was 4.15%; in assay [3] it was 0.05%; in assay [4], 17.1%; in assay [5], 0.75%; in assay [6] it was 15.4%.

Regarding `NC(CC1=CS(=O)(=O)c2ccc(Cl)cc21)C(=O)O` (stereo not given), the growth inhibition in assay [1] is 18.4%; in assay [2], 19.3%; in assay [3] it was 4.45%; in assay [4], -16.2%; in assay [5], 23.8%; in assay [6], 23.9%.

For `COc1cc(C)nc2ccc(C(=O)c3ccccc3)cc12`, the growth inhibition in assay [1] is 31%; in assay [2] it was 6.1%; in assay [3] it was 31.6%; in assay [4] it was 17.5%; in assay [5], 10.4%; in assay [6], 48%.

On to `COc1cccc2c1C(=O)c1c(O)c3c(c(O)c1C2=O)CC(O)(C(C)=O)CC3O` (stereo not given), for which the growth inhibition in assay [1] was 61.5%; in assay [2], 12.5%; in assay [3] it was 39%; in assay [4], 17.1%; in assay [5] it was 34.4%; in assay [6], 50.5%.

Take `CCN(CC)c1ccc(CO)cc1`: the growth inhibition was 7.65% in assay [1]; 4.8% in assay [2]; -22.8% in assay [3]; -9.85% in assay [4]; -1.05% in assay [5]; -13.2% in assay [6].
